In PubChem BioAssay (NCI):
The panel holds about 83,000 compounds, 20% with a hit somewhere; the sample as a whole holds those more often.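 Testing used 96-well plates and a 48-hour single-concentration exposure. Example: -40 means 40% of the starting cells died.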 Activity calls are given as the source filed them. The calls were made as follows: active = growth percent below 10; inactive = the rest.

Tested on: T-47D breast
Assay: NCI-60 one-dose screen, 48 h (100 = growth as untreated, 0 = no growth, -100 = all killed)
Conditions: 10 µM unless noted

| Compound | growth |
| --- | --- |
| COc1ccc2c(c1)OC13Oc4cc(OC)ccc4C=C1CCCCC3=C2 | 67.6% (inactive) |
| C/C(=N/Nc1nc2ccccc2n1C)c1ccccn1 | 8.05% (active) |
| Cc1nc2sc(C(=O)Nc3cccc4ccccc34)c(N)c2cc1C(C)O (centres undefined) | 49.4% (inactive) |
| CCOc1ccccc1C(=O)/C=C/c1cc2ccccc2[nH]c1=O | 4.65% (active) |
| Cc1ccc(C2=N[C@H]3CCC[C@@H]3N(c3ccccc3)C(C(Cl)Cl)=N2)cc1 | 106% (inactive) |
| COc1cc(/C=C/CO)cc(OC)c1O[C@@H]1O[C@H](CO)[C@@H](O)[C@H](O)[C@H]1O | 93.1% (inactive) |
| O=C1CCC23OC(c4ccccc4N12)C(O)C(O)C3O (centres undefined) | 110% (inactive) |
| COc1cc(/C=C/C(=O)c2cccs2)ccc1OCc1ccc(Cl)nc1 | 77.1% (inactive) |
| O=c1c2ccccc2oc2ccc(OCCCCCN3CCCCCC3)cc12 | 58.8% (inactive) |
| C=C1C(=O)O[C@H]2[C@H]1CC/C(COC(=O)NCC(=O)Nc1ccc(OC)c(C(N)=O)c1O)=C\CC[C@@]1(C)O[C@@H]21 | 34.4% (inactive) |
| COc1ccc(-c2[nH]c3ccccc3c2C=C(C#N)C#N)cc1 | 51.5% (inactive) |
| COC(=O)/C=C/c1cc(OC(C)=O)c2c(c1)C(C(=O)OC)C(c1ccc(OC(C)=O)c(OC(C)=O)c1)O2 (centres undefined) | 49.3% (inactive) |
| Nc1cc(N)c(S(=O)(=O)O)cc1N=Nc1cc([N+](=O)[O-])ccc1O | 97.2% (inactive) |
| CC1CCN(CCCCCOc2ccc3oc4ccccc4c(=O)c3c2)CC1 | 67.6% (inactive) |
